Test results as given in PubChem BioAssay AID2013 (Sanford-Burnham Center for Chemical Genomics, 2009).
Among all 290,000 compounds or so, about 370 (0.13%) were called active. The sample as a whole holds a higher share of actives than the screen did. Results with a measured potency or affinity are listed apart. Unmarked numbers belong to inactive results.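 Rule for the calls: active = spots per cell inhibited over 60%, with over 100 cells counted and total cytoplasm intensity under 500,000; inconclusive = wells with under 100 cells, flagged as likely toxic; inactive = the rest.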

target: G-protein coupled receptor 55 (Homo sapiens) (UniProt Q9Y2T6); test: GPR55 antagonists blocking LPI-driven arrestin recruitment, primary screen, imaging, U2OS, beta-arrestin-GFP, LPI agonist (AID 2013); details: U2OS GPR55 beta-arrestin-GFP translocation imaging, LPI antagonism; at 10 µM; stronger effect = higher value;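 note: U2OS cells stably carrying GPR55 and arrestin-GFP stimulated by 5 µM LPI near EC80; imaged beta-arrestin-GFP aggregate spots per cell after agonist stimulation; plate controls were LPI-stimulated DMSO wells for no effect and DMSO wells without LPI for full effect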
Sequence (Q9Y2T6 whole entry, looked up): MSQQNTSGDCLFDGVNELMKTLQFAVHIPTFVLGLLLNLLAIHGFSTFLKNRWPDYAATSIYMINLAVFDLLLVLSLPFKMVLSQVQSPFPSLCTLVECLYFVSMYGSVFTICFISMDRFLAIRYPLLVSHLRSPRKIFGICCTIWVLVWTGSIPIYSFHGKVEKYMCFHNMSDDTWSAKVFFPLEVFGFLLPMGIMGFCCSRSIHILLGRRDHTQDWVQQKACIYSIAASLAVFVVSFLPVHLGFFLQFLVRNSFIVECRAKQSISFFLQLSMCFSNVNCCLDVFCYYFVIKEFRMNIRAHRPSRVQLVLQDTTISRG

| SMILES | inhibition |
| --- | --- |
| O=C(CCCn1c(=S)[nH]c2cc3c(cc2c1=O)OCO3)N1CCN(c2ccccn2)CC1 | 10.5% |
| COc1ccc(OC)c(-c2csc(N(CC3CCCO3)C(=O)Cc3ccccc3)n2)c1 (stereo not drawn) | 17.6% |
| O=C(Nc1ccc(F)cc1F)c1cc(-c2ccco2)nc2ccccc12 | 7.3% |
| O=C(CC12CC3CC(CC(C3)C1)C2)NCc1ccco1 | 11.3% |
| CCOc1ccc(N(C)S(=O)(=O)c2ccc3[nH]cc(C(=O)NCC4CCCO4)c(=O)c3c2)cc1 (stereo not drawn) | 8.3% |
| Cc1cc(-c2ccccc2)c2c(=O)n(-c3ccccc3)[nH]c2n1 | -8.8% |
| Cc1cc(C)c(C2C(C#N)=C(N)Oc3n[nH]c(C)c32)cc1CN1CCCC1 (stereo not drawn) | 7.5% |
| C/C(=N\Nc1ccc(Cl)c(C(=O)O)c1)c1cccc2ccccc12 | -3.2% |
| CCN(CC(O)CON=C1c2ccccc2-c2ccccc21)S(=O)(=O)c1ccc(Cl)cc1 (stereo not drawn) | 80.9% (active) |
| O=C(c1csc2ccccc12)n1cccn1 | -12.1% |
| O=C(CSc1n[nH]c(-c2cc(Cl)ccc2Cl)n1)NCCN1C(=O)CSC1=O | 2.2% |
| N=c1c2c(-c3ccccc3)c(-c3ccccc3)n(Cc3ccco3)c2ncn1CCCn1ccnc1 | 24.2% |
| N=c1c2c(-c3ccccc3)c(-c3ccccc3)n(Cc3ccco3)c2ncn1CCO | 58.3% |
| Cc1cccc(N(C)C(=O)c2cc(S(=O)(=O)N3CCc4ccccc43)cn2C)c1 | 8.9% |
| CCCCS(=O)(=O)Nc1ccc(Cc2ccncc2)cc1 | 14.3% |
| C=C(C)CNC(=S)NNC(=O)CCn1c2ccccc2c2ccccc21 | -10.4% |
| CCc1ccccc1S(=O)(=O)Cc1ccc(C(=O)N2CCN(c3ccccn3)CC2)o1 | -4.8% |
| O=C1NC(=O)/C(=C\c2cn(CC(=O)N3CCOCC3)c3ccccc23)S1 | -3.8% |
| COC(=O)C1=C(C)N(Cc2ccccc2)C(=NCCc2ccccn2)N[C@H]1c1cccc(F)c1 | 38.8% |
| Cc1ccccc1NC(=S)N(CCCN1CCOCC1)Cc1cccs1 | 54.6% |
| O=C(N1CCCC1)C(F)(F)Oc1ccc(F)cc1 | 10.6% |
| COc1ccccc1C1C(C#N)=C(N)Oc2c1c(-c1ccccc1)nn2-c1ccccc1 (stereo not drawn) | 96.3% (active) |
| COc1ccc(Br)cc1S(=O)(=O)n1ccnc1 | 3.5% |
| O=Cc1cn(CC(=O)N2CCOCC2)c2ccccc12 | 6.5% |

| SMILES | inhibition |
| --- | --- |
| Cc1c(N=C2N=C(NC(=O)NC(C)(C)C)c3ccccc32)c(=O)n(-c2ccccc2)n1C | 1.4% |
| Cc1[nH]c2ccccc2c1C(=O)CSc1nc2ccccc2c(=O)n1CCCN1CCOCC1 | -7.3% |
| O=C1c2ccccc2C(=O)N1Cc1cc(-c2ccccc2)no1 | -7.7% |
| CN(/C(=N/S(=O)(=O)c1ccccc1)c1ccccc1)S(=O)(=O)c1ccccc1 | 5.7% |
| Cc1ccc(-c2c3c(=O)n(C)c(=O)n(C)c3cn2N2CCOCC2)cc1 | -4% |
| COCCCNC(=O)c1ccc([N+](=O)[O-])c(Cl)c1 | 2.9% |
| CCCN1Cc2cccc(C(=O)N3CCN(c4ccc(F)cc4)CC3)c2C1=O | 2.2% |
| CC1=NOC(=O)/C1=C/c1ccc(-c2ccc(Cl)cc2)o1 | 7.3% |
| COc1ccc(C(CCNCc2ccc(F)cc2)c2ccc(F)cc2)cc1 (stereo not drawn) | 45.1% |
| Cc1[nH]nc2c1/C(=N/O)CC(c1ccccc1)C2 (stereo not drawn) | -5.5% |
| c1coc(CN(Cc2cccs2)Cc2nnnn2C2CCCCC2)c1 | 25.9% |
| Cc1csc(NC(=O)CCC(=O)N(CC(=O)NC2CCCCC2)c2ccccc2)n1 | 7.7% |
| CCOC(=O)CC(NC(=O)CCS(=O)(=O)c1ccc2c(c1)n(C)c(=O)c(=O)n2C)c1ccc(C)cc1 (stereo not drawn) | 10.2% |
| CCC(=O)NC(Nc1sc2c(c1C(=O)OC)CCC2)C(Cl)(Cl)Cl (stereo not drawn) | -15.1% |
| COc1cc(NC(=O)C2CCN(S(=O)(=O)c3cccnc3)CC2)cc(OC)c1OC | 8.8% |
| N/C(Cc1cccs1)=N\OC(=O)COc1ccc(Cl)cc1Cl | -3.5% |
| c1ccc(-c2ccc(-c3nccc4ccccc34)[nH]2)cc1 | 36% |
| Cc1ccc(OCCOc2cccc(Br)c2)c([N+](=O)[O-])n1 | 9.4% |
| COc1ccc(Oc2c(-c3ccc(O)cc3O)n[nH]c2C)cc1 | 11% |
| COC(=O)c1cc2c(=O)n3cccc(C)c3nc2n(Cc2cccnc2)c1=N | -5.2% |
| CCCCOc1ccc(-c2nnn(CC(=O)NCCc3c[nH]c4ccccc34)n2)cc1 | 4% |
| Cc1cccc(C(=O)N(CCc2ccccc2)Cc2ccccc2)c1[N+](=O)[O-] | 14% |
| COc1ccccc1NS(=O)(=O)c1cc(NC(=O)CC(C)(C)C)ccc1N1CCOCC1 | 6.1% |
| C=CCCc1ccc(C#N)c(SCc2c(C(=O)OCC)c3cc(OC(C)=O)c(Br)cc3n2C)n1 | -23.2% |

| SMILES | inhibition |
| --- | --- |
| O=C(COC(=O)CCC(=O)c1cccs1)NC(=O)c1ccc(OC(F)F)cc1 | 6.3% |
| Cc1c(Nc2cc(N3CCOCC3)c3nonc3c2[N+](=O)[O-])c(=O)n(-c2ccccc2)n1C | 18.1% |
| O=C(Nc1ccc(Nc2ccccc2)cc1)c1ccc(Cl)c([N+](=O)[O-])c1 | 12% |
| O=C(CSc1nc2ccccc2c(=O)[nH]1)N1CCN(S(=O)(=O)c2ccccc2)CC1 | 2.8% |
| COc1ccc(NC(=O)C(Cl)=C(Cl)Cl)cn1 | 6.1% |
| COc1ccc(C2Nc3cc(OC)ccc3-n3cccc32)cc1 (stereo not drawn) | 8.6% |
| Cc1ccc(N(CC(=O)NCCc2ccc(F)cc2)S(=O)(=O)c2ccc(Cl)c([N+](=O)[O-])c2)c(C)c1 | 65.4% (active) |
| CCOc1ccc(C2(C)CC(=O)N(C)C2=O)cc1 (stereo not drawn) | 5.8% |
| CCOC(=O)c1cnc2c(c(C)nn2C)c1Oc1ccc(OC)cc1 | 24.7% |
| [N-]=[N+]=N[C@@H](CCN1CC[C@H](NC(=O)OCc2ccccc2)CCC1=O)c1ccccc1 | 6.9% |
| O=C1/C(=C/c2ccc([N+](=O)[O-])cc2)CCc2ccccc21 | 6.9% |
| NC(=O)c1ccc[n+](CC(=O)c2ccc(Br)cc2)c1 | 9.5% |
| Cc1cc(C)n(CC(=O)N/N=C/c2cccs2)n1 | 7.5% |
| NS(=O)(=O)c1ccc(NC(=O)C(Sc2ccccc2)c2ccccc2)cc1 (stereo not drawn) | 12.2% |
| CCN1C(=O)N(CC)C(O)(c2ccccc2)C1(O)c1ccccc1 (stereo not drawn) | 14.2% |
| Cc1nc2ccccc2nc1OCc1cccc([N+](=O)[O-])c1 | 6.2% |
| CCOc1ccccc1CNC(=O)CCCn1ncn2c(cc3occc32)c1=O | -7.1% |
| OC(CN1CCN(Cc2ccccc2)CC1)Cn1c2ccccc2c2ccccc21 (stereo not drawn) | 36.2% |
| O=S(=O)(c1ccccc1F)N1CCC(c2nc3ccccc3[nH]2)CC1 | -18.2% |
| Nc1ccc(N2CCCCC2)c(S(=O)(=O)Nc2ccc(Cl)cc2)c1 | 16.6% |
| Cc1cc(C)cc(-c2nnc(SCC(=O)c3ccc4c(c3)OCCO4)o2)c1 | -7.3% |
| Cc1nn(C(C)(C)C)c(OC(=O)c2ccc(Br)o2)c1Sc1ccccc1 | -4.1% |
| COC(=O)C1=C(C)N(Cc2cccnc2)C(=O)C1 | -5.2% |
| Cc1ccccc1NC(=O)CCS(=O)(=O)c1cccc2nonc12 | 2.7% |

| SMILES | inhibition |
| --- | --- |
| S=c1[nH]nc(CSCc2ccccc2Cl)n1-c1ccccc1 | 1% |
| O=C(CSc1nc2ccccc2[nH]1)N=Nc1c(O)[nH]c2ccccc12 | -8.4% |
| CN(CC(=O)NCc1ccccc1F)S(=O)(=O)c1ccc(Cl)cc1 | 3.3% |
| CN1CCN(C(=S)SCC(=O)N2CCCc3ccccc32)CC1 | 23.2% |
| O=S(=O)(Nc1ccc(Cc2ccncc2)cc1)c1ccc(Br)cc1 | 2.9% |
| Cc1ccc(C)c(NC(=O)c2ccccc2C(=O)c2ccccc2)c1 | 79.4% (active) |
| O=[N+]([O-])c1c(Nc2ccccc2O)cc(Cl)c2nonc12 | -4% |
| COc1ccc(NC(C)=O)cc1NC(=O)CN1CCN(C2c3ccccc3-c3ccccc32)CC1 | 100% (active) |
| CN1C(=O)/C(=C\c2ccccc2OCc2ccccc2)SC1=S | -1.8% |
| COc1ccc(C(CCNCc2ccccc2)c2ccc(F)cc2)cc1 (stereo not drawn) | 37.5% |
| COc1cc(/C=C(/NC(=O)c2ccccc2)C(=O)N2CCOCC2)c([N+](=O)[O-])cc1OC | 13.2% |
| CCOc1cc(CNCCO)cc(Br)c1OCc1ccc(Cl)cc1Cl | 11.8% |
| COc1cccc(N(C(=O)c2cccs2)c2nc3ccccc3s2)c1 | 0.2% |
| COc1cc(CNCCO)cc(Cl)c1OCc1ccccc1Cl | 14.7% |
| N#Cc1c(N)nc2c(c1-c1ccccc1)CCC2 | -2.3% |
| CC1CN(S(=O)(=O)c2ccccc2)CN1C(=O)N1CCOCC1 (stereo not drawn) | 15.3% |
| CCCC(=O)NC(c1ccccc1Cl)c1ccc2cccnc2c1O (stereo not drawn) | 11.4% |
| CCOC(=O)c1ccc(NC(=S)N2CCC(O)CC2)cc1 | 1% |
| Cc1cc(C)nc(NNC(=O)NC2CCCCC2)n1 | -10.6% |
| c1ccc2c(c1)OCC(c1csc3ncnc(N4CCCCC4)c13)O2 (stereo not drawn) | 6% |
| CCOc1ccc(NC(=O)c2c[nH]n3c(=O)cc(C4CCN(C(=O)OC(C)(C)C)CC4)nc23)cc1 | 16.4% |
